# According to PubChem BioAssay AID1259415 (National Center for Advancing Translational Sciences (NCATS), 2018):
# In all, about 410,000 compounds went through this assay and about 18,000 (4.4%) were called active. Roughly 7% stayed inconclusive and do not appear here. The list comes from a sample in which actives are over-represented; it also holds similar structures and randomly drawn compounds. Values without a mark were called inactive. Cut-off read from the data, not from the text of the source: active = activity change below about -60%; inconclusive = no clear call, values can overlap the other calls; inactive = above about -39%.
# Experiment: qHTS Assay for inhibitors of the human cytomegalovirus (HCMV)
# Settings: HFF cells, HCMV-luciferase reporter, 72 h; at 57.5 µM; stronger effect = lower value
# How it was run: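 Two compound doses tested in HFFs infected with HCMV-luciferase, MOI 1 PFU/cell, 72 h at 37C. Lysate luminescence read with OneGlo; data normalized against buffer-only and 10uM Salinomycin inhibitor controls.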
# % is set by controls: 0 for no effect and ±100 for the full control effect.
row,SMILES,"activity change, negative = inhibition"
1,Cc1nn(-c2ccccc2)c(C)c1NC(=O)COC(=O)Cc1ccccc1,-13%
2,Cc1c(C(=O)Nc2cccc(Cl)c2)oc2ccc(S(=O)(=O)N3CCOCC3)cc12,4.49%
3,Cc1cc(C)c(NC(=O)CN2CCCCCC2)c(C)c1,-39.4%
4,Cc1cccc(CN2CCN(C3CN(Cc4cn(Cc5ccccc5F)nn4)S(=O)(=O)C3)CC2)c1 (centres undefined),-0.715%
5,Cc1cc(C)cc(Oc2nc3c(C)cccn3c(=O)c2/C=C(\C#N)C(=O)NC2CCS(=O)(=O)C2)c1 (centres undefined),44.8%
6,S=C(NCc1ccc(Cl)cc1)NC12CC3CC(CC(C3)C1)C2,-100% (active)
7,Cc1ccc(C(=O)Nc2cc3c(cc2N2CCCC2)n(C)c(=O)c(=O)n3C)cc1,0.153%
8,Cc1nc(CNS(=O)(=O)c2ccc(Oc3ccccc3)cc2)cs1,-90.1% (active)
9,Cc1ccn(-c2cccc(-n3ccc(C)n3)n2)n1,65.3%
10,Cc1c(NC(=O)CN2C(=O)C(=O)N(Cc3ccccc3)C2=O)c(=O)n(-c2ccccc2)n1C,-22.2%
11,CCCCS(=O)(=O)c1oc(-c2cccs2)nc1S(=O)(=O)c1ccccc1,-108% (active)
12,C/C(N)=C(/C#N)C(=O)COC(=O)C1CCN(C(=O)c2ccc(Cl)cc2)CC1,-65.3% (active)
13,C=CCSc1nnc(Cn2c(=O)sc3ccccc32)n1C,-2.22%
14,CSc1ccccc1-c1nnc(NC(=O)c2ccc3c(c2)OCCO3)o1,21.3%
15,CNS(=O)(=O)c1ccc(NC(=O)Nc2ccc3c(c2)OCO3)cc1,61.9%
16,Cc1cccc2cc(CN(Cc3cccs3)C(=S)NCc3ccco3)c(=O)[nH]c12,-16.3%
17,COc1ccc(NC(=O)c2cc(=O)[nH]c3ccccc23)cc1S(=O)(=O)N1CCOCC1,9.13%
18,Cn1cnc(S(=O)(=O)Nc2ccc3c(c2)OCCO3)c1,30.3%
19,CCOc1ccc(NC(=O)C(CC(C)C)N2Cc3ccccc3C2=O)cc1 (centres undefined),9.79%
20,Cc1ccc(-n2c(/C=C/c3cccc(C(F)(F)F)c3)nc3ccccc3c2=O)cc1,-5.7%
21,O=C(CCSCc1cccc(F)c1)NCc1ccccc1,-2.8%
22,CN1CCN(c2oc(-c3ccc(COc4ccc(Cl)cc4)o3)nc2C#N)CC1,-31.4%
23,Cc1cc(C)cc(NC(=S)NCCc2c[nH]c3ccccc23)c1,-73.6% (active)
24,CC(C)NC(=O)c1ccc(Sc2ccccc2)c([N+](=O)[O-])c1,-15.4%
